This is a sample that favours compounds with a hit; in the whole collection about 7.5% have one here.
Rab9 prom act: activates the Rab9 promoter; Huh7 Rab9 promoter-luciferase reporter, luminescence, 24 h; Potency, µM (highest dose often 9.22 µM), for inactives: top-dose activation, negative = inhibition, most hits filed as activators; 320,000 tested, 2.8% active; AID 485297; note: % of control where 0% means no effect; nearly all actives have a fitted effect of over 60% in size
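Huh7 cells stably carrying Rab9 promoter–luciferase reporter, plated 1500 cells/well, compound added after 2 h and incubated 24 h at 37 °C; luciferase luminescence then read after 10 min with detection reagent.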
SMN2 splice up: SMN2 splice variant enhancement. HEK293 SMN2-luciferase splicing reporter, luminescence, 30-36 h. Potency, µM (titrated, usually from 46.1 µM), without a hit: at the highest dose activity change, positive = activation, most hits filed as activators. 210,000 tested, 2.8% active. AID 1458; note: % of control where 0% means no effect; nearly all actives have a fitted effect of over 55% in size
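HEK293 cells carry an SMN2 minigene-luciferase reporter in which exon 7 inclusion puts luciferase in frame. Cells were seeded at 2000 cells/well, attached for 10-12 hours, then exposed to compounds for 30-36 hours at 37C before ONE-Glo luminescence.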
ELG1 genotoxic: induces genotoxicity in HEK293T cells with luciferase-tagged ELG1. HEK293T ELG1-luciferase reporter, luminescence, 16 h. Potency, µM (series often up to 46 µM), for inactives: at the top dose activity change, positive = activation, hits mostly activators. 330,000 tested, 1.3% active; note: % of control where 0% means no effect; nearly all actives have a fitted effect of over 60% in size
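HEK293T cells expressing luciferase-tagged ELG1 were treated with compound or DMSO for 16 hr at 37°C. Luciferase activity was then read after 30 min with ONE-Glo at room temperature; rising signal flags genetic stress.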
FLuc counter: firefly luciferase modulation, counter-screen for miR-21 project; Potency, µM (highest dose often 57.5 µM), inactives show top-dose activity change, negative = inhibition, usual class: inhibitors; P08659; purified FLuc, Km substrates, luminescence inhibition; 360,000 tested, 6.9% active; AID 588342;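 note: plate controls were vehicle for no effect and reference inhibitor for full effect; nearly all actives have a fitted effect of over 55% in size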
Target sequence (P08659 whole entry, looked up): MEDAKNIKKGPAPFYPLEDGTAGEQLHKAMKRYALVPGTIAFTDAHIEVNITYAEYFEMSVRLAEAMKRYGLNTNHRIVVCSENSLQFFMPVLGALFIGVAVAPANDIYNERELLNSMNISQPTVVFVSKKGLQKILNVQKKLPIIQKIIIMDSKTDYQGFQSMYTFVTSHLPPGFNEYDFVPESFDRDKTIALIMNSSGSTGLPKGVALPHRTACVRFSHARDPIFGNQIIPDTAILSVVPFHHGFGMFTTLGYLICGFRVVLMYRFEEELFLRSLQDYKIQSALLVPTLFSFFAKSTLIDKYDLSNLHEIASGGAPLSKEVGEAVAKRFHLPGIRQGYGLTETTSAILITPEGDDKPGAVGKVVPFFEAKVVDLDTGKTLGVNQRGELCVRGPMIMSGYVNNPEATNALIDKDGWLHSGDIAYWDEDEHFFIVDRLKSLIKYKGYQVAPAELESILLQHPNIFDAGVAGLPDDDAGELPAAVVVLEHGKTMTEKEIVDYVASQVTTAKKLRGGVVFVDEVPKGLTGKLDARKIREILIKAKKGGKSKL
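Purified P. pyralis luciferase, 10 nM final, with Km-level 10 uM D-luciferin and 10 uM ATP in 50 mM Tris acetate pH 7.5, 10 mM Mg acetate, 0.01% Tween-20, 0.05% BSA; 6-point qHTS titration about 60 µM downward; luminescence read.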
Luc counter: blocks Kinase-Glo luciferase, a counter-screen artifact; Q27757; Kinase-Glo luciferase, ATP luminescence, 8 min; Potency, µM (top dose mostly 38.3 µM), without a hit: top-dose activity change, negative = inhibition, usual class: inhibitors; 200,000 tested, 0.28% active; AID 1379; note: % is set by controls: 0 for no effect and ±100 for the full control effect; nearly all actives have a fitted effect of over 60% in size
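Kinase-Glo luciferase light output from ATP and luciferin was measured with 10 uM ATP, within the enzyme's linear range. Buffer: 50 mM imidazole pH 7.2, 50 mM KCl, 7 mM MgCl2, 0.01% Tween 20, 0.05% BSA; luminescence read after 8 min at ambient temperature.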
NPC1 prom act: activates the NPC1 promoter | Huh7 NPC1 promoter luciferase reporter, 24 h | Potency, µM (doses to about 9.22 µM), for inactives: top-dose activation, hits mostly activators | 320,000 tested, 2.4% active | AID 485313; note: % of control where 0% means no effect; nearly all actives have a fitted effect of over 60% in size
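Huh7 reporter cells (NPC1 promoter driving luciferase) are dosed with compound for 24 h at 37 °C, 5% CO2; luciferase detection reagent is then added and luminescence measured after 10 min at ambient temperature.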
* hit, by the source's call; u = inconclusive; x = no result shown; [ ] = dose if it differs, or a comment. Calls come from the whole dose curve; as a rule, active = well fitted curve in the direction sought with a large enough effect; inconclusive = small, poorly fitted or top-dose-only effect, or another doubt; inactive = no such curve, though single readings can be large; an effect the other way counts as inactive or inconclusive. Potency is the fitted concentration of half-maximal effect.

SMILES	Rab9 prom act	SMN2 splice up	ELG1 genotoxic	FLuc counter	Luc counter	NPC1 prom act
CN1C(=O)c2ccccc2Sc2ccc(NC(=O)COc3ccc(Cl)cc3)cc21	x	x	x	-5.7%	x	x
Oc1[nH]c2ccccc2c1N=Nc1ccccc1	u	x	u	6.01µM*	x	4.4%
O=C1CCC(=O)N1c1cccc(-c2nc3ccccc3o2)c1	3.0%	-1.2%	2.6%	u	-3.8%	3.5%
COc1ccc(/C=C2\SC(=S)N(C(C)C(=O)NC3C=CS(=O)(=O)C3)C2=O)cc1 (stereo unspecified)	14.5%	x	0.8%	16.9µM*	x	10.9%
Cc1cc(C)cc(OCC(=O)O/N=C(\N)c2ccccn2)c1	-8.1%	4.8%	u	u	-1.8%	-4.4%
CCn1cc(C(=O)NCc2ccccc2)c(=O)c2cc(S(=O)(=O)N3CCCCCC3)ccc21	x	3.2%	x	2.3%	x	x
COc1ccc(OC)c(NC(=O)CSC2=Nc3ccccc3C3=NC(CCC(=O)NCCc4ccccc4)C(=O)N23)c1 (stereo unspecified)	x	x	x	4.4%	x	x
Cc1ccc(/C=C/C(=O)OCC(=O)NCc2cccs2)o1	x	x	2.6%	x	x	x
CCn1c(/C(C#N)=C/c2ccccc2Cl)nc2ccccc21	x	x	x	5.36µM*	x	x
C=CCNc1nc(NCc2ccccc2)c(C#N)c2c1CN(C)CC2	1.8%	22.4µM*	-2.5%	1.0%	-0.7%	-4.5%
Cc1ccc2nc(NC(=O)C3CCN(S(=O)(=O)c4cc([N+](=O)[O-])ccc4Cl)CC3)sc2c1	-25.7%	-24.9%	-0.2%	u	-1.2%	-13.2%
COc1cc(C(=O)Nc2ccc3c(c2)OCCO3)ccc1OC(C)C	3.16µM*	11.2µM*	u	7.57µM*	-11.2%	u
CC1CCc2c(sc3nc(SCC(=O)O)n(-c4ccccc4)c(=O)c23)C1 (stereo unspecified)	2.5%	x	-1.4%	21.3µM*	x	12.7%
O=C(NCCc1ccccc1)c1ccc(Cn2c(SCc3ccccc3F)nc3cccnc32)cc1	x	x	x	5.36µM*	x	x
Cc1cccc(OCCN2C(=O)C(=O)c3cc(C)ccc32)c1	-17.7%	-9.4%	u	12µM*	-7.4%	-11.1%
Cc1ccc(N2CCN(C(=O)CCc3c(C)nc4ncnn4c3C)CC2)c(C)c1	x	-56.3%	x	-1.6%	x	x
O=C(N/N=C/c1cccc2ccccc12)c1cc2ccccc2o1	0.8%	x	-0.1%	u	x	-0.5%
O=C(Nc1nc(-c2ccccc2)cs1)c1ccc2c(=O)n3c(nc2c1)CCCCC3	-18.0%	x	-19.2%	12µM*	x	-14.9%
COc1cc(Cl)c(C)cc1NC(=O)Cn1c2ncccc2c(=O)n1-c1ccccc1	x	x	x	0.7%	x	x
Cn1cccc1C(=O)NC(=O)COC(=O)c1ccccc1O	-1.1%	35.5µM*	2.5%	0.3%	-8.4%	10.6%
Cc1cc(C=O)c(C)n1-c1cccc(C(=O)O)c1	-7.0%	x	0.2%	3.7%	-2.7%	-2.2%
Cc1sc(NC(=O)c2cccnc2)nc1-c1ccccc1	0.0%	0.7%	1.5%	-8.3%	1.0%	-1.9%
CCOc1ccccc1CN1CCNC(=O)C1CC(=O)NCc1nc(C)cs1 (stereo unspecified)	-2.2%	x	0.1%	-1.7%	x	-4.2%
Cc1nc2cccnc2n1-c1cccc(C(=O)NCc2ccc(OC(C)C)cc2)c1	x	x	x	-8.0%	x	x
C=CCNC(=O)N1CCc2nc(COc3ccccc3)c3c(c2C1)CO[C@@H](C)C3	x	-9.6%[9.22 µM]	x	x	0.3%[7.66 µM]	x
SMILES	Rab9 prom act	SMN2 splice up	ELG1 genotoxic	FLuc counter	Luc counter	NPC1 prom act
Cc1ccc(-c2cc(C(=O)N3CCN(c4ccccc4)CC3)c3ccccc3n2)cc1C	x	x	x	2.39µM*	x	x
Cc1cc(OI)c(C(C)C)cc1-c1cc(C(C)C)c(OI)cc1C	x	x	x	x	2.8%[39.9 µM]	x
Cc1ccc(-c2nc(C(=O)NCc3ccccc3Cl)c3n2CCCCC3)cc1	x	x	x	-1.1%	x	x
COc1ccc(N/C=C(\C#N)c2nc3ccccc3n2C)c(OC)c1	0.4%	-18.0%	-7.0%	2.69µM*	13.8%	21.2%
CNS(=O)(=O)c1cn(CC(=O)N2CCN(c3ccccc3F)CC2)cc1S(=O)(=O)NC	x	x	x	2.3%	x	x
COc1ccc(C(=O)Nc2nc3ccccc3s2)c(OC)c1	-24.5%	x	-28.4%	0.0151µM*	x	u
Cc1cccc(NC(=O)Cc2ccc(-c3ccccc3)cc2)n1	2.6%	x	-4.7%	u	x	-1.7%
COc1cccc(CNC(=O)CSc2nc(=O)[nH]c3c2CCC3)c1	x	x	x	5.4%	x	x
Cc1c(-c2nc(-c3ccccc3F)no2)nnn1-c1cc(F)ccc1F	x	x	x	0.169µM*	x	x
O=C(OCc1ccccc1)c1cccc(-c2nnn(Cc3ccccc3)n2)c1	17.3%	7.94µM*	u	-2.8%	-6.2%	27.1%
Cc1ccc(N/C=C/c2onc(C)c2[N+](=O)[O-])cc1	0.631µM*	x	1.3µM*	0.601µM*	x	2.51µM*
CC(C)c1ccc(Nc2ncccc2C(=O)O)cc1	0.398µM*	15.8µM*	u	2.69µM*	-6.7%	0.631µM*
COc1ccc(NC(=O)c2c(C)oc3ccc(O)c(CN4CCC(C)CC4)c23)cc1Cl	x	-11.8%	x	-8.0%	x	x
COc1ccc(C(=O)NCCn2cc(SCc3cc(C)ccc3C)c3ccccc32)cc1	x	-51.0%	x	-10.2%	x	x
COc1ccc2c(c1)CC(C(=O)N1CCC(C(N)=O)CC1)CO2 (stereo unspecified)	x	x	x	-0.2%	x	x
COc1cc(/C=N/N=C(/C(=O)c2ccccc2)c2ccccc2)cc(OC)c1O	-2.9%	-15.7%	-5.7%	0.8%	1.4%	2.3%
Cc1cc(NC(=O)c2cccs2)ncc1NC(=O)C(C)(C)C	1.41µM*	x	4.11µM*	10.7µM*	x	0.891µM*
COc1cc(C(=O)N/N=C(\C)c2ccc3c(c2)OCO3)cc(OC)c1OC	-24.8%	-11.8%	14.3%	4.1%	-1.5%	-29.0%
COc1ccc(N=Cc2oc3ccc4ccccc4c3c2O)cc1	3.16µM*	12.6µM*	22.1%	u	-5.6%	u
O=C(NCc1ccccc1Cl)c1cnc2sc(N3CCCCC3)nn2c1=O	x	x	x	-2.5%	x	x
CCOc1ccc(-c2nc3cc(NC(=O)COc4cccc(C)c4)ccc3o2)cc1	x	-4.9%	x	-13.3%	x	x
CCc1ccccc1NC(=O)Cn1nc(N2CCN(c3ccccc3OC)CC2)ccc1=O	x	x	x	-1.2%	x	x
Cc1ccc(C)c(-c2nc3cc(N)ccc3o2)c1	u	11.2µM*	10.3µM*	13.5µM*	-4.8%	20.2%
CC(Nc1ccc(-c2nc(-c3cccnc3)no2)cc1[N+](=O)[O-])c1ccccc1 (stereo unspecified)	x	x	x	-1.3%	x	x
COc1ccc(-c2csc(N3N=C(C)C(C)C3=O)n2)cc1 (stereo unspecified)	4.47µM*	u	8.6%	8.49µM*	-3.9%	u
CCn1c(SCC(=O)Nc2ccccc2N2CCOCC2)nnc1-c1ccccc1	1.0%	-2.2%	-3.3%	2.8%[2.3 µM]	3.6%	1.5%

Screening data: PubChem BioAssay, National Center for Advancing Translational Sciences (NCATS)
